From PubChem BioAssay (NCATS)
Results filed as inconclusive are left out. The source made the active and inactive calls. Unless noted, calls come from the whole dose curve.

Assays:
[1] = biological target: Glucocorticoid receptor (Homo sapiens) (UniProt P04150); experiment: qHTS assay for small molecule agonists of glucocorticoid receptor signaling (AID 588532; active = well fitted curve in the direction sought with a large enough effect in the signal ratio, with a control signal flat; the % refers to the signal ratio;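 note: 100% = dexamethasone at 0.1 µM and 0% = DMSO only wells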); details: HeLa MMTV-bla, beta-lactamase ratio, agonist, 18 h; stronger effect = higher value; percent of dexamethasone control, DMSO zero
Chain of Glucocorticoid receptor (Homo sapiens) (P04150 whole entry, looked up): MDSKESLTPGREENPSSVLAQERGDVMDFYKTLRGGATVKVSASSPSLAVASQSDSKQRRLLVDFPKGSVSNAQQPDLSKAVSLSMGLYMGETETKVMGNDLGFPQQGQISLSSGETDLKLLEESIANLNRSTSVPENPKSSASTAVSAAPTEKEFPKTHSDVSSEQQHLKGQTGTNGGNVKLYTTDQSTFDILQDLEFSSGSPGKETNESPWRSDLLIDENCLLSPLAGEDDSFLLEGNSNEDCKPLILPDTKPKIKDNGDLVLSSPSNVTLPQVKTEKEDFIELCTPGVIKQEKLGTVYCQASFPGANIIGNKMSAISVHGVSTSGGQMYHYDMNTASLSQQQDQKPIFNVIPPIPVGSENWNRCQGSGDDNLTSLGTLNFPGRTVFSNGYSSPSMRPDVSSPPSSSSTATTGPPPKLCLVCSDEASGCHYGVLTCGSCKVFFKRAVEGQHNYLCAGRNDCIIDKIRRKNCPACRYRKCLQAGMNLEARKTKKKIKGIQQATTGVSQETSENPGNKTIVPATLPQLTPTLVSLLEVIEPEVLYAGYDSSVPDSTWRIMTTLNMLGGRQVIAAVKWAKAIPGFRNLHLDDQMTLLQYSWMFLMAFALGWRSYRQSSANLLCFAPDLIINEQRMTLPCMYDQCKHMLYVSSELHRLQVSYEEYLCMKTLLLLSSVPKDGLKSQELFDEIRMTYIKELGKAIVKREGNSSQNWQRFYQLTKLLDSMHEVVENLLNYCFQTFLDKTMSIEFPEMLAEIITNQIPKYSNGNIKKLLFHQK
Method in brief: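 Titration series, up to 92 uM, applied to GRE-bla HeLa cells for 18 h at 37 C. Detection by CCF4 FRET substrate after 2 h at RT.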

[2] = biological target: Glucocorticoid receptor (Homo sapiens) (UniProt P04150); experiment: qHTS assay for small molecule antagonists of glucocorticoid receptor signaling (AID 588533; active = well fitted inhibition curve with a large enough effect in the signal ratio, with a control signal flat, not every such curve was filed as active; the % refers to the signal ratio;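 note: cells stimulated with 2 nM dexamethasone as agonist; % is set by controls: 0 for no effect and ±100 for the full control effect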); details: HeLa MMTV-bla, GRE beta-lactamase ratio, antagonist mode, 18 h; series mostly up to 76.8 µM
Method in brief: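 Antagonist-mode qHTS: compound titrations added to GRE-bla HeLa cells, then dexamethasone 2 nM final; 18 h, 37 C. CCF4 FRET fluorescence normalized to dexamethasone and DMSO; IC50 from Hill fit.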

[3] = qHTS assay for small molecule antagonists of peroxisome proliferator-activated receptor delta signaling (AID 588535); details: HEK293T PPARd-UAS-bla, beta-lactamase FRET ratio, 18 h; 460 nm channel;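 note: cells co-treated with a PPAR-delta agonist as stimulator during compound exposure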
Method in brief: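 GeneBLAzer PPAR-delta-UAS-bla HEK293T cells in medium with 2% charcoal/dextran FBS were preincubated 5 hrs at 37 C, then given compounds, incubated 18 hrs at 37 C, and read by CCF4 beta-lactamase fluorescence; IC50 from Hill fits.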

[4] = biological target: Peroxisome proliferator-activated receptor gamma (Homo sapiens) (UniProt P37231); experiment: qHTS assay for small molecule agonists of peroxisome proliferator-activated receptor gamma signaling (AID 588536; active = well fitted curve in the direction sought with a large enough effect in the signal ratio, with a control signal flat, not every such curve was filed as active; the % refers to the signal ratio;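 note: 0% = DMSO basal wells and 100% = rosiglitazone at 2 µM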); details: HEK293 PPARg-UAS-bla, beta-lactamase ratio, 16 h, percent of rosiglitazone response, DMSO as zero; series mostly up to 76.7 µM
Chain of Peroxisome proliferator-activated receptor gamma (Homo sapiens) (P37231 whole entry, looked up): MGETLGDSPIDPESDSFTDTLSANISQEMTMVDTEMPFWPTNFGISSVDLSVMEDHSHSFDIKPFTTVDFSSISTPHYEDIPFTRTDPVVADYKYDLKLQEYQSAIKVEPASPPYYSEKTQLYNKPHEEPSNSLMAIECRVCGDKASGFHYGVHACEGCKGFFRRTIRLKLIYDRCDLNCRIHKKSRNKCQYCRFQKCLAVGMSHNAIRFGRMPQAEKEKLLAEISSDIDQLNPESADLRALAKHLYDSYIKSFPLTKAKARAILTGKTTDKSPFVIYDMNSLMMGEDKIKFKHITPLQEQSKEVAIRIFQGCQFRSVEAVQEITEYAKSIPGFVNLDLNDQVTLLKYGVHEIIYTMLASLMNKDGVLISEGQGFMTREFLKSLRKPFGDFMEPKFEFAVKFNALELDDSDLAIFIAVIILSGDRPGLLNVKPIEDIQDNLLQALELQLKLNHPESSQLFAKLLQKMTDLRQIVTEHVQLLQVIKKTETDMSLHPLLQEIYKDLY
Method in brief: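 PPAR-gamma-UAS-bla HEK293 cells in medium with 1% charcoal/dextran-treated FBS were exposed to compounds for 16 h at 37 C. Beta-lactamase activity was read with CCF4 substrate (405 nm excitation, 460/530 nm emission).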

[5] = biological target: Peroxisome proliferator-activated receptor gamma (Homo sapiens) (UniProt P37231); experiment: qHTS assay for small molecule antagonists of peroxisome proliferator-activated receptor gamma signaling (AID 588537; active = well fitted inhibition curve with a large enough effect in the signal ratio, with a control signal flat, not every such curve was filed as active; the % refers to the signal ratio;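 note: reporter cells co-stimulated with 50 nM rosiglitazone agonist during compound treatment; % of control where 0% means no effect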); details: HEK293 PPARg-UAS-bla, beta-lactamase ratio, antagonist mode; series mostly up to 76.8 µM
Method in brief: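 PPAR-gamma-UAS-bla HEK293 cells (3000/well, 1% charcoal/dextran-stripped FBS) were preincubated 6-6.5 h at 37 C, given titrated compounds, then stimulated with 50 nM rosiglitazone for 16 h. Beta-lactamase activity was read with CCF4 dye; IC50 came from Hill fits.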

[6] = biological target: Vitamin D3 receptor (Homo sapiens) (UniProt P11473); experiment: qHTS assay for small molecule antagonists of vitamin D receptor signaling (AID 588541); details: HEK293T VDR-UAS-bla, beta-lactamase ratio, antagonist mode; series mostly up to 76.7 µM;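 note: receptor activated by calcitriol during compound treatment; % is set by controls: 0 for no effect and ±100 for the full control effect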
Chain of Vitamin D3 receptor (Homo sapiens) (P11473 whole entry, looked up): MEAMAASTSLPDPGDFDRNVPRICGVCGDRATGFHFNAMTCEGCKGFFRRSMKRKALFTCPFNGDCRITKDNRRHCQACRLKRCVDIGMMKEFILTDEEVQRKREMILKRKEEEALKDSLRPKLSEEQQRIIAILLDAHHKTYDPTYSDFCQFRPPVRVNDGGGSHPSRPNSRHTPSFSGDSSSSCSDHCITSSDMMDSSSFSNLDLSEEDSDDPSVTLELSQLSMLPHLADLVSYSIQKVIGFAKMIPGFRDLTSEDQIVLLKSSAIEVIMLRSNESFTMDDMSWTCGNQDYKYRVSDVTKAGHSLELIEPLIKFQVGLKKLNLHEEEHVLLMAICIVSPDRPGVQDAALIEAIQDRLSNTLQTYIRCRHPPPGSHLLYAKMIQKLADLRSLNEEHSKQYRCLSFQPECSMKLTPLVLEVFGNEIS
Method in brief: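 VDR-UAS-bla HEK293T cells (2000/well, 2% charcoal-stripped FBS) were treated with titrated compounds plus 1-alpha,25-dihydroxyvitamin D3 (50 nM or 3 nM final) for 16 h at 37 C. CCF4 beta-lactamase fluorescence was read; Hill fits gave IC50.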

[7] = qHTS assay for small molecule agonists of retinoid X receptor alpha signaling (AID 588544); details: HEK293T RXRa-UAS-bla, beta-lactamase reporter, 18 h; 530 nm emission;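 for activation: 0% = DMSO basal wells and 100% = reference agonist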
[8] = biological target: Retinoic acid receptor RXR-alpha (Homo sapiens) (UniProt P19793); experiment: as above; details: HEK293T RXRa-UAS-bla, beta-lactamase reporter, 18 h; series mostly up to 76.7 µM
Chain of Retinoic acid receptor RXR-alpha (Homo sapiens) (P19793 whole entry, looked up): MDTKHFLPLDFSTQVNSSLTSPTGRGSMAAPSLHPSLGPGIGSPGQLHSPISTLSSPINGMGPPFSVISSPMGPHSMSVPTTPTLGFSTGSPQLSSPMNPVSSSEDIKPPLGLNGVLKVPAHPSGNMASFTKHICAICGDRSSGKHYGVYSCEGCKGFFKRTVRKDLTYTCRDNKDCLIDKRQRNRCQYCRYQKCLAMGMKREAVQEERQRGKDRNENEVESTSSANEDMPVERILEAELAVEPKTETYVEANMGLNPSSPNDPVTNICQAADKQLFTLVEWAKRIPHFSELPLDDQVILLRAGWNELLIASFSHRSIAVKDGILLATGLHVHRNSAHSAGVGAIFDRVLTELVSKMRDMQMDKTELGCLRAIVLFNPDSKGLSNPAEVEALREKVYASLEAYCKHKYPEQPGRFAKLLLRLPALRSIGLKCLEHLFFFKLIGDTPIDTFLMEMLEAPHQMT

[9] = biological target: Thyroid hormone receptor beta (Homo sapiens) (UniProt P10828); experiment: qHTS assay for small molecule agonists of thyroid hormone receptor beta signaling (AID 588545); details: TR-UAS-bla GripTite HEK 293, beta-lactamase ratio, agonist mode, 18 h, percent of T3 response, DMSO as zero; series mostly up to 76.7 µM
Chain of Thyroid hormone receptor beta (Homo sapiens) (P10828 whole entry, looked up): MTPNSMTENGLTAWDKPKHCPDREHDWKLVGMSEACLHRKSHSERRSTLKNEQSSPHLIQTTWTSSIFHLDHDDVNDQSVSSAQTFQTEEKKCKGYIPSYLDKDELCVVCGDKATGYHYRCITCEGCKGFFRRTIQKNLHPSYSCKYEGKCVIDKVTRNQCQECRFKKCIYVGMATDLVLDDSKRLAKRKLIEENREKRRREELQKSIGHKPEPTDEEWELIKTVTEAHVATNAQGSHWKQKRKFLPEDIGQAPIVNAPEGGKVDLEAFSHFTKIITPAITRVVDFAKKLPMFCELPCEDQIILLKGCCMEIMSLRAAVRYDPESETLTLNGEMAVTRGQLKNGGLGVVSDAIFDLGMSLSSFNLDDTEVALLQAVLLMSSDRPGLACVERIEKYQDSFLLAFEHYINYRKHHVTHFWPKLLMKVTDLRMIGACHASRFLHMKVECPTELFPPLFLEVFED
Method in brief: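 Cells (2500/well) were seeded, incubated 4 hrs at 37 C, dosed with a compound series, incubated 18 hrs, loaded with CCF4 dye for 2 hrs at RT, then read for fluorescence. Data were scaled between DMSO (0%) and 10 nM T3 (100%).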

[10] = qHTS assay for small molecule antagonists of retinoid X receptor alpha signaling (AID 588546; active = well fitted inhibition curve with a large enough effect in the signal ratio, with a control signal flat, not every such curve was filed as active; the % refers to the signal ratio;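 note: cells stimulated with 9-cis-retinoic acid as agonist; % is set by controls: 0 for no effect and ±100 for the full control effect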); details: HEK293T RXRa-UAS-bla, beta-lactamase ratio, antagonist mode; measured here: W530 green channel, cytotoxicity proxy
Method in brief: (§1)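 Beta-lactamase reporter inhibition, read as CCF4 fluorescence ratio (ex 405, em 460/530 nm) after 2 h at RT. HEK293T UAS-bla cells, 2500/well, were stimulated with 9-cis-RA at 500 or 100 nM final alongside test compound for 18 h at 37 C.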

[11] = biological target: Retinoic acid receptor RXR-alpha (Homo sapiens) (UniProt P19793); experiment: as above; details: HEK293T RXRa-UAS-bla, beta-lactamase ratio, antagonist mode
Method in brief: as §1

[12] = biological target: Thyroid hormone receptor beta (Homo sapiens) (UniProt P10828); experiment: qHTS assay for small molecule antagonists of thyroid hormone receptor beta signaling (AID 588547; active = well fitted inhibition curve with a large enough effect in the signal ratio, with a control signal flat, not every such curve was filed as active; the % refers to the signal ratio;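 note: cells stimulated with 0.4 nM T3 agonist during compound exposure; % is set by controls: 0 for no effect and ±100 for the full control effect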); details: TR-UAS-bla HEK293, beta-lactamase ratio, antagonist mode, 18 h
Method in brief: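 TR-UAS-bla GripTite HEK293 cells in 2% charcoal/dextran FBS medium were preincubated 4 h at 37 C, given compound (0.59 nM to 92 uM) plus 0.4 nM T3 (final) for 18 h, then CCF4 for 2 h at RT; Hill fit gave IC50.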

[13] = biological target: Voltage-gated inwardly rectifying potassium channel KCNH2 (Homo sapiens) (UniProt Q12809); experiment: qHTS Assay for Small Molecule Inhibitors of the Human hERG Channel Activity (AID 588834; active = well fitted inhibition curve with a large enough effect;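 note: top concentration of the series differs between compounds; % is set by controls: 0 for no effect and ±100 for the full control effect; lower thallium flux fluorescence means stronger hERG block; nearly all actives have a fitted effect of over 50% in size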); details: U2OS BacMam hERG, FluxOR thallium flux fluorescence; series mostly up to 92.2 µM
Chain of Voltage-gated inwardly rectifying potassium channel KCNH2 (Homo sapiens) (Q12809 whole entry, looked up): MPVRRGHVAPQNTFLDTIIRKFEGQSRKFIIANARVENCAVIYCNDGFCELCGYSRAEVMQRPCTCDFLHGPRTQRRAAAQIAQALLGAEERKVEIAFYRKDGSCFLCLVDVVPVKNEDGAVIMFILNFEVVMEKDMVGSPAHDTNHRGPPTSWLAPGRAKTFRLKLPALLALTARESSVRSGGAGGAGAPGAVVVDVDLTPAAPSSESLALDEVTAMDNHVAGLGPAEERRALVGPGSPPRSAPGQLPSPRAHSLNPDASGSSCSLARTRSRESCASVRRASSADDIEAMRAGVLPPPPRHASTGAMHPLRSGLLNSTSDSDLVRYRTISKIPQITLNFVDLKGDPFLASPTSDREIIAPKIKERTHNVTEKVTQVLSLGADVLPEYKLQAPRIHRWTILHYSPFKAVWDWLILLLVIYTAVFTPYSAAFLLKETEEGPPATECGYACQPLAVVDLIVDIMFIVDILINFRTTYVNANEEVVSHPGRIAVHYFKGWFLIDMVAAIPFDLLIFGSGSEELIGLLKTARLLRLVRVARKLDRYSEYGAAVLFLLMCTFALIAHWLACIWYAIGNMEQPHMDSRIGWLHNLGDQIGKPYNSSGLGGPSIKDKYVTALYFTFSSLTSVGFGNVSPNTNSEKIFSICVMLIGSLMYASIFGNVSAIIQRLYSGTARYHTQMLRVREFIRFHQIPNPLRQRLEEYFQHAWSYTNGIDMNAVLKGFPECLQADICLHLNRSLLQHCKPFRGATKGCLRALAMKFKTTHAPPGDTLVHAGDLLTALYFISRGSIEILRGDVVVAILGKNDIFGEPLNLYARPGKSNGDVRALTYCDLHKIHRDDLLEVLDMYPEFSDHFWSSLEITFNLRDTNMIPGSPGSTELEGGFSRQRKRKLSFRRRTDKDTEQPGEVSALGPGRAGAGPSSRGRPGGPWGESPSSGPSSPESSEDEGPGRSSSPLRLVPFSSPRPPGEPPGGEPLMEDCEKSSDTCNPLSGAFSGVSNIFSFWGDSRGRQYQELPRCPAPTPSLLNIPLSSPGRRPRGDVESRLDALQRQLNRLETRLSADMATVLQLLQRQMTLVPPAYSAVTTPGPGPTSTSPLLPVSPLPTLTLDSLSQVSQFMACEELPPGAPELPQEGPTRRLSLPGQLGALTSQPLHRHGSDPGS
Method in brief: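 Concentration-response qHTS measuring drop in thallium-sensitive dye signal. U2OS cells carrying BacMam hERG; compound exposure ~10 min, then stimulation buffer and 2 min read at 1 sec intervals.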

[14] = qHTS assay for small molecule activators of the p53 signaling pathway (AID 651743; active = well fitted activation curve with a large enough effect in the signal ratio, not every such curve was filed as active; the % refers to the signal ratio; note: % of control where 0% means no effect); details: HCT-116 p53RE-bla, beta-lactamase FRET ratio, 16 h; stronger effect = higher value
Method in brief: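 p53RE-bla HCT-116 cells with a stably integrated beta-lactamase reporter under p53 response elements were plated, rested 5 hours at 37 C/5% CO2, then exposed to compounds in DMSO for 16 hours at 37 C. LiveBLAzer B/G FRET substrate was read after 2 hours at room temperature.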

[15] = qHTS assay for small molecule activators of the nuclear factor-kappa B (NF-kB) signaling pathway (AID 651749; active = well fitted activation curve with a large enough effect in the signal ratio; the % refers to the signal ratio; note: % of control where 0% means no effect); details: NF-kB-bla ME-180 cells, beta-lactamase FRET ratio, 16 h; stronger effect = higher value
Method in brief: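 ME-180 cells stably carrying a beta-lactamase reporter under an NF-kB response element were exposed to compound or DMSO vehicle for 16 hr at 37C, 5% CO2. Pathway activation was read by FRET, since reporter expression disrupts FRET.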

[16] = biological target: Vitamin D3 receptor (Homo sapiens) (UniProt P11473); experiment: qHTS assay for small molecule agonists of vitamin D receptor signaling (AID 588543); details: HEK293T VDR-UAS-bla, beta-lactamase ratio, 16 h; series mostly up to 76.8 µM;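 note: 0% = DMSO basal and 100% = reference agonist control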
Method in brief: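 β-lactamase reporter, VDR-UAS-bla HEK293T, agonist mode. Cells plated 5 h at 37 °C, compound titration 16 h at 37 °C, CCF4 dye 2 h RT, ratio 460/530 nm. Hill fit → EC50, efficacy vs 50 nM 1α,25-(OH)2D3.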

[17] = qHTS assay for small molecule agonists of the antioxidant response element (ARE) signaling pathway (AID 651741; active = well fitted activation curve with a large enough effect in the signal ratio; the % refers to the signal ratio; note: % of control where 0% means no effect); details: HepG2 ARE-bla reporter, beta-lactamase FRET ratio, 16 h; series mostly up to 96 µM
Method in brief: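 ARE-bla HepG2 cells (beta-lactamase reporter under ARE control) were plated at 2,000 cells/well, preincubated 5 h at 37 C/5% CO2, then treated with DMSO-dissolved compounds for 16 h at 37 C; LiveBLAzer B/G FRET substrate added, fluorescence read after 2 h at room temperature.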

CC=C(Cl)Cl
24.9%: max response [3]
-16.9%: max response [7]
inactive: activation [1] -2.89% | outcome [2] | outcome [4] | outcome [5] | outcome [6] | outcome [8] | outcome [9] | max response [11] -5.31% | activity change % (negative = inhibition) [12] -14.6% | Potency [13] | activation [14] -2.14% | activation [15] -0.14%
-7.38%: max response [10]

CCOc1ccccc1N
-5.65%: max response [10]
0.0722%: max response [7]
inactive: activation [1] -6.27% | outcome [2] | outcome [4] | outcome [6] | outcome [16] | outcome [8] | outcome [9] | max response [11] 20.5% | activity change % (negative = inhibition) [12] -11.6% | Potency [17] | activation [14] -1.62% | activation [15] -1.4%

CCOC(=O)C(C)C(C)=O (stereo not drawn)
inactive: activation [1] -10.2% | outcome [2] | outcome [8] | outcome [9] | activity change % (negative = inhibition) [12] 2.26% | Potency [13] | activation [14] 6.52%
-14.3%: max response [7]

Cc1cccc(Br)c1
inactive: activation [1] -2.46% | outcome [2] | outcome [4] | outcome [8] | outcome [9] | max response [11] 17.3% | activity change % (negative = inhibition) [12] 0.545% | Potency [13] | Potency [17] | activation [14] -1.99%
-0.411%: max response [7]
-8.74%: max response [10]

CC(=O)OCCC(C)C
-8.93%: max response [10]
-5.59%: max response [7]
-13.3%: max response [3]
inactive: activation [1] 4.89% | outcome [2] | outcome [4] | outcome [5] | outcome [8] | outcome [9] | max response [11] 2.22% | activity change % (negative = inhibition) [12] 8.77% | Potency [13] | Potency [17] | activation [14] -1.24%

CCCCC(CC)COCC1CO1 (stereo not drawn)
-2.88%: max response [7]
2.35%: max response [10]
inactive: activation [1] -12.2% | outcome [2] | outcome [4] | outcome [6] | outcome [16] | outcome [8] | outcome [9] | max response [11] 9.33% | activity change % (negative = inhibition) [12] 1.98% | Potency [13] | Potency [17] | activation [15] 0.588%

C1CCCC1
-15.6%: max response [10]
-15.2%: max response [7]
inactive: activation [1] 2.06% | outcome [2] | outcome [4] | outcome [5] | outcome [6] | outcome [16] | outcome [8] | outcome [9] | max response [11] -5.52% | activity change % (negative = inhibition) [12] -1.41% | Potency [13] | Potency [17] | activation [14] -0.131%

CC/C=C/C#N
-0.89%: max response [10]
12.5%: max response [3]
-6.67%: max response [7]
inactive: activation [1] -1.94% | outcome [2] | outcome [4] | outcome [6] | outcome [16] | outcome [8] | outcome [9] | max response [11] 10.5% | activity change % (negative = inhibition) [12] 3.84% | Potency [17] | activation [14] -0.654% | activation [15] -2.54%

CC1(N)CCC(C(C)(C)N)CC1 (stereo not drawn)
4.37%: max response [10]
-6.34%: max response [7]
inactive: activation [1] 7.57% | outcome [4] | outcome [6] | outcome [16] | outcome [8] | outcome [9] | max response [11] 0.335% | activity change % (negative = inhibition) [12] -1.11% | Potency [13] | Potency [17] | activation [14] 0.302% | activation [15] -1.08%

Cc1ccc2ccccc2c1[N+](=O)[O-]
inactive: activation [1] -8.32% | outcome [2] | outcome [4] | outcome [6] | outcome [16] | outcome [8] | max response [11] 2.75% | activity change % (negative = inhibition) [12] -6.91% | Potency [13] | activation [14] 0.53% | activation [15] 0.793%
0.642%: max response [10]
-7.86%: max response [7]

OC(CCl)CCl
inactive: activation [1] 14.2% | outcome [2] | outcome [4] | outcome [5] | outcome [6] | outcome [16] | outcome [8] | outcome [9] | max response [11] -2.39% | activity change % (negative = inhibition) [12] 2.68% | Potency [13] | Potency [17] | activation [14] -1.36% | activation [15] 1.2%
-12.4%: max response [10]
-16.7%: max response [7]

CCCCCCO
-3.18%: max response [10]
-18.4%: max response [7]
inactive: activation [1] -1.01% | outcome [2] | outcome [4] | outcome [5] | outcome [6] | outcome [16] | outcome [8] | max response [11] -1.79% | activity change % (negative = inhibition) [12] 4.77% | Potency [13] | activation [14] -2.65% | activation [15] -0.278%

CC(C)(c1cc(Br)c(OCC(Br)CBr)c(Br)c1)c1cc(Br)c(OCC(Br)CBr)c(Br)c1 (stereo not drawn)
-13.7%: max response [3]
inactive: activation [1] 11.6% | outcome [2] | outcome [4] | outcome [6] | outcome [16] | max response [11] 2.49% | activity change % (negative = inhibition) [12] -9.17% | Potency [13] | Potency [17] | activation [14] 2.84%
-15.9%: max response [10]

CSc1ccc(C=O)cc1
-15.5%: max response [7]
inactive: activation [1] -2.41% | outcome [2] | outcome [4] | outcome [6] | outcome [8] | outcome [9] | max response [11] 1.67% | activity change % (negative = inhibition) [12] 3.08% | Potency [13] | activation [15] 0.0922%
-1.24%: max response [10]
